Source: PubChem BioAssay (several laboratories)
COUP-TFII inh: blocks human COUP-TFII nuclear receptor; P24468; HEK293T NGFI-A luciferase reporter, luminescence; inhibition, % at 8.6 µM; 0.7% of 370,000 active;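 active = inhibition above a per-plate cutoff, mean inhibition of test wells between control levels plus 3 SD, cut at about 38% in these data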;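 note: cells cotransfected with COUP-TFII expression vector driving the NGFI-A reporter; 0% = median of COUP-TF2 test wells and 100% = reporter-only cells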
Target sequence (P24468 whole entry, looked up): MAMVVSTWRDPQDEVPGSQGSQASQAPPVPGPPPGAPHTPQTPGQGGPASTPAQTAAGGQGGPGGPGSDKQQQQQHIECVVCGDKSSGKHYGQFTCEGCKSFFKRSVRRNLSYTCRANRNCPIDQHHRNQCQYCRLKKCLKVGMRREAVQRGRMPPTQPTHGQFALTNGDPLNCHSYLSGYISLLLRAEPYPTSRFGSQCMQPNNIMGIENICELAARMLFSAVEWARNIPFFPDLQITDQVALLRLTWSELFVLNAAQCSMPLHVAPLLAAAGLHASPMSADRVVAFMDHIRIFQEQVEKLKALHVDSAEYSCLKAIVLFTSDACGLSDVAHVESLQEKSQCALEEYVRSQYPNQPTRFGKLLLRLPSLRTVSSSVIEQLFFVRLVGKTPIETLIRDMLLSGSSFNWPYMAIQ
SMARCA2 activ: SMARCA2 function activation, primary screen. activation, % at 9.1 µM. 1% of 370,000 active. MG213 cells, MMTV-luciferase reporter, dexamethasone, overnight. AID 652017; in the data active = activation above about 7.8%;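 note: 0% = vehicle wells and 100% = reference activator wells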
Gli-Sufu block: blocks Gli-Sufu signaling in a luciferase reporter | AID 588413 | 0.74% of 340,000 active | inhibition, % at 5 µM | Sufu-KO-LIGHT fibroblasts, Gli luciferase reporter luminescence;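 active = inhibition above about 55%, limit read from the data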;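 note: 0% = DMSO-treated cells and 100% = wells with medium but no cells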
FXN GAA850 act: increases GAA850 frataxin promoter reporter activity; AID 540364; HEK293 lucGAA850 FXN promoter luciferase reporter, 24 h; percent of 10 µM SAHA response; activation, % at 6 µM; 0.56% of 360,000 active;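 active = activation above the average of all compounds screened plus 3 SD, cutoff fixed separately per campaign, cut at about 7.5% in these data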;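 note: 0% = DMSO wells and 100% = 10 µM SAHA wells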
H9c2 protect: protects H9c2 cardiomyocytes from peroxide injury; protection from H2O2 cell death, % at 20 µM; H2O2 injury protection, ATPLite, 2 h; 0.63% of 360,000 active;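 active = compounds giving at least 50% protection of heart cells from peroxide-induced death in the single-dose screen, raw or plate-pattern-corrected value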;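 note: 0% = DMSO wells with peroxide and 100% = DMSO wells without peroxide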
GalR3 antagonist: human GalR3 antagonism; HEK293 GalR3-CNG cAMP membrane potential fluorescence; galR3 body fused to GalR1 C-terminus; O60755; inhibition, % at 3 µM; 0.44% of 360,000 active;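 active = inhibition above the screen-wide average plus 3 SD, cut at about 13% in these data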;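 note: forskolin and galanin both at EC90 stimulate the cells; cAMP rise reported by CNG channel membrane potential dye signal; 0% = forskolin plus galanin with DMSO and 100% = forskolin alone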
Target sequence (O60755 1-299 limits assumed): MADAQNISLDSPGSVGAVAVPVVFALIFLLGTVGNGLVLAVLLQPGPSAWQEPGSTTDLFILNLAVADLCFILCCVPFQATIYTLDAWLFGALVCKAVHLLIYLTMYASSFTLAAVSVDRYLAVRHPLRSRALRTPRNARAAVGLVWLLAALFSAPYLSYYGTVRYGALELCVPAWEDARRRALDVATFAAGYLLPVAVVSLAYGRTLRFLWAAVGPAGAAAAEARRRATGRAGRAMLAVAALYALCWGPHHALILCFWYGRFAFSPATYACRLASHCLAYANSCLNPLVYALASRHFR
SMARCA2 act conf: confirmation of SMARCA2 (BRM) function activators; shares compounds with SMARCA2 activ; MG213 cells, MMTV-luciferase with dexamethasone, luminescence, overnight; MG213 cells expressing E1A, Rb sequestered; DMSO wells 0%, reference activator 100%; activation, % at 9.1 µM; 30% of 3,500 active; AID 652260;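 active = activation above its plate's cutoff, the mean activation of tested wells plus 3 SD, cut at about 7.9% in these data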
VP16 Luc act: activates GAL4-VP16 luciferase, flagging SMARCA2 activator hits. shares compounds with SMARCA2 activ. 41% of 3,500 active. HEK293 GAL4-VP16 pG5luc reporter, luciferase luminescence; scaled: DMSO wells 0%, SAHA wells 100%. activation, % at 9.1 µM. AID 686939;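 active = activation above the solvent-only control well mean plus 3 SD, averaged across control plates, cut at about 5.2% in these data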
The depositor's hits bear a star; nt = not tested or not shown. An excerpt weighted towards active compounds, which were near 3.4% of everything screened.

SMILES	COUP-TFII inh	SMARCA2 activ	Gli-Sufu block	FXN GAA850 act	H9c2 protect	GalR3 antagonist	SMARCA2 act conf	VP16 Luc act
O=C(Cn1cncn1)N/N=C/c1ccc(Cl)cc1	-11.3	-0.1	-7.8	0.8	6.4	-3.8	nt	nt
O=C(O)CC/C(=N/NC(=O)c1cccs1)c1ccccc1	-55.5	9.2*	-9.8	4.8	6.5	-3.3	4.5	2.4
Fc1cccc(-c2cc3nc4c(c(NCc5ccco5)n3n2)CCCC4)c1	-35.2	8.4*	-57.2	5.7	-12.3	-5.7	7.6	10.6*
CCN1C(=O)/C(=C\c2nc3ccccc3c(=O)n2CC)c2ccccc21	-6.0	1.9	-6.9	4.1	16.0	-6.5	nt	nt
Cc1ccc2nc(-c3cccc(Br)c3)c(Cc3ccsc3)n2c1	-56.0	9.5*	nt	nt	nt	-6.1	9.7*	8.9*
COc1ccc(/C=N/Nc2cc(C)nc3c(C)cccc23)cc1	14.3	9.1*	32.6	0.9	-19.3	-5.9	31.7*	0.9
NC(=NCc1ccccc1)NC(=O)c1nc(Cl)c(N)nc1N	-19.6	-1.3	-3.2	1.0	17.1	-3.8	nt	nt
C=CCCC1(CCC)C(=O)/C(=C(\O)c2ccccc2)C(=O)C(CCC)=C1OC (centres undefined)	3.4	-1.0	nt	nt	nt	nt	nt	nt
CCOC(=O)CCCCCC(=O)Nc1ccc2c(c1)C(=O)N([C@H](C)CO)C[C@H](C)[C@@H](CN(C)C(=O)Nc1ccccc1)OCCCC[C@@H](C)O2	8.9	-4.0	nt	0.2	3.5	-1.9	nt	nt
COc1ccc(-c2cc3c(nn2)-c2ccccc2C3=O)cc1	-16.3	11.3*	-0.7	-4.7	-25.3	-7.3	8.7*	5.2*
CCCNC(=O)C1(C)CCCN(C(=O)c2cccc(Cl)c2)C1 (centres undefined)	-16.3	9.3*	nt	-0.8	6.3	-3.7	0.4	1.1
Cc1cccc(NC(=O)Cn2c(=O)oc3ccccc32)c1	-16.9	8.8*	-6.3	1.8	5.6	-2.1	-2.7	0.9
Cc1nc(Nc2ccncc2)c2oc3ccccc3c2n1	18.4	10.2*	10.9	3.7	-1.8	-3.9	19.5*	1.5
CCOC(=O)c1nn(-c2ccc3ccccc3c2)cc1O	-36.4	8.2*	-36.8	2.1	-6.5	0.4	2.6	5.6*
CC1(C(=O)OCC(=O)Nc2ccc3ccccc3c2)CC1(Cl)Cl (centres undefined)	-23.5	8.5*	-6.3	6.2	-3.3	-7.4	6.0	6.3*
O=C(NNC(=O)c1ccncc1)Nc1ccc(N=Nc2ccccc2)cc1	-35.5	-1.6	-27.3	3.6	3.8	-1.1	nt	nt
CCCN(/C=N/c1sc2c(c1C#N)CCCCC2)CCC	0.6	15.4*	0.0	5.5	-27.2	-2.0	0.4	2.4
COc1ccc(-c2nc(-c3ccncc3)no2)cc1OC	-42.3	12.3*	-51.8	6.4	18.1	-6.1	6.4	8.8*
CCc1cc2c(SCC(=O)N3CCCC3=O)ncnc2s1	-17.9	0.7	3.0	1.7	-1.8	-3.5	nt	nt
Cc1noc(C)c1C(=O)NNc1ccc(C(C)C)cc1	5.3	-4.3	8.8	1.1	7.2	-5.1	nt	nt
COc1cccc(NC(=O)COc2ccc(Br)c(C)c2)c1	-8.8	9.9*	38.6	0.8	-7.9	-8.2	7.0	4.2
CC1CCN(C(=O)CSc2nnc3c(n2)[nH]c2ccc(F)cc23)CC1	16.6	-0.6	-10.3	-0.4	-16.8	-9.6	nt	nt
COC(=O)N/N=C(\C)c1ccccc1Br	-5.5	8.0*	-2.2	-0.9	6.7	-2.7	9.1*	0.2
Cc1ccc(S(=O)(=O)Nc2ccc(-c3nnc(SCc4ccccc4Cl)o3)cc2)cc1	6.4	4.4	2.7	1.5	-10.2	-2.4	nt	nt
O=C(NN=C1CCCC1)c1cccc(O)c1	-14.8	8.9*	13.8	0.9	1.5	-3.3	2.5	1.0
SMILES	COUP-TFII inh	SMARCA2 activ	Gli-Sufu block	FXN GAA850 act	H9c2 protect	GalR3 antagonist	SMARCA2 act conf	VP16 Luc act
C=CCN1C(=O)[C@@H](CC(=O)N2CCOCC2)[C@]2(C(=O)OC)CCCCC=C12	1.6	-1.4	nt	nt	nt	nt	nt	nt
COc1ccc(C(=O)NNC(=O)c2ccc3ccccc3n2)cc1	-2.8	14.7*	-23.0	4.8	52.3*	-7.7	-14.2	4.1
CC(C)OC(=O)c1ccc(N2C(=O)C3CC=CCC3C2=O)cc1 (centres undefined)	7.0	8.8*	-0.5	0.5	4.0	-4.2	-0.4	1.6
O=C(c1ccc(F)cc1F)N1CCN(S(=O)(=O)c2ccc3c(c2)OCCO3)CC1	15.0	-1.4	-3.4	0.4	-8.5	-4.7	nt	nt
CN1CCN(c2ncnc3c2ncn3[C@H]2CN(Cc3ccccc3)C[C@@H](CO)O2)CC1	1.6	-1.0	nt	-2.8	4.0	-3.9	nt	nt
c1ccc(N2CCN(c3cnccn3)CC2)nc1	-17.4	-0.1	-11.4	0.2	3.3	1.2	nt	nt
Clc1ccccc1OCCCn1ccnc1	6.2	-0.6	-11.8	-0.5	2.3	-3.3	nt	nt
CCn1c(=O)cc(SCC(=O)Nc2ccc(C)cn2)c2ccccc21	-13.9	9.2*	-217.9	2.6	4.6	-3.8	15.4*	0.4
Cc1cc(C)n(CCNC(=O)c2cc(COc3ccc4ncccc4c3)on2)n1	23.4	-6.7	2.9	1.6	-27.5	-5.1	nt	nt
O=C(Nc1ccsc1C(=O)O)c1ccc(Cl)cc1	-16.2	8.7*	-33.1	4.0	-8.7	-8.3	10.1*	8.7*
O=C(N=Nc1c(O)[nH]c2ccccc12)c1ccco1	-37.6	8.2*	-55.3	2.4	-9.7	-3.0	23.3*	9.8*
CCc1ccc(-c2n[nH]c(=O)c3ccccc23)cc1	-22.0	-3.0	9.0	1.4	24.3	-5.7	nt	nt
CCOC(=O)Nc1ccc(NC(=O)c2ccccc2F)cc1	-26.0	9.0*	-48.0	2.1	0.4	-3.0	9.5*	8.5*
O=C(CCN1C(=O)C2CC=CCC2C1=O)Nc1nc(-c2ccc(F)c(F)c2)cs1 (centres undefined)	-5.5	0.9	-2.0	2.8	-12.1	-5.0	nt	nt
Cc1ccc(-c2cc(-c3ccccc3Cl)[nH]n2)c(O)c1	-43.7	8.6*	-67.8	4.0	-8.9	-1.6	4.2	10.7*
Brc1cccc(Nc2nc(-c3cccnc3)cs2)c1	-23.9	8.6*	11.8	6.1	-4.8	-1.9	6.7	6.0*
COc1ccc(NC(=O)c2cc(C3CCCCN3C(=O)c3cc(C(C)(C)C)nn3C)on2)c(C)c1 (centres undefined)	13.0	-2.0	nt	0.0	-15.4	-4.9	nt	nt
